Here are results for 15 molecules from PubChem BioAssay (NCATS).

Results filed as inconclusive are left out. Calls of active or inactive are those of the source. Unless noted, calls follow the shape of the dose curve; as a rule, active = well fitted curve in the direction sought with a large enough effect; inconclusive = small, poorly fitted or top-dose-only effect, or another doubt; inactive = no such curve, though single readings can be large; an effect the other way counts as inactive or inconclusive.

Assay [1] is described as follows: High-throughput drug toxicity screening in the BPDCN cell line Gen2.2 (AID 1224824; call rule not given here;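 also: cells exposed to compounds for 48 h before reading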). To be noted: Gen2.2 BPDCN cells; at 45.8 µM (top of the series) unless noted. The essentials: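 Gen2.2 cells, 500 per well in phenol red-free RPMI with 10% FBS, exposed to compounds 48 h at 37 C, 5% CO2; viability by CellTiter-Glo luminescence. Percent activity scaled to DMSO (100%) and 9.2 uM bortezomib final (0%).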

Assay [2] can be described thus: High-throughput drug toxicity screening in the BPDCN cell line Cal-1 (AID 1224825; call rule not given here). To be noted: Cal-1 BPDCN cell viability, qHTS; at 45.8 µM (top of the series) unless noted. The essentials:
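Cal-1 cells, 500 per well in phenol-red-free RPMI with 10% FBS, exposed to compounds for 48 hours at 37C, 5% CO2. Viability read by CellTiter-Glo luminescence; percent activity normalized to DMSO (100%) and 9.2 uM bortezomib final (0%).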

The nature of assay [3]: qHTS assay for measurement of the activity of small molecule inhibitors on Zika virus induced Caspase-3 activity in human iPSC derived neural progenitor cells (hNPCs) (AID 1224857). Also: % of control where 0% means no effect; nearly all actives have a fitted effect of over 65% in size. The essentials:
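Zika virus (2 FFU/cell) infection of human iPSC-derived NPCs, 6 h, following 1 h compound preincubation. Read-out: Caspase-Glo 3/7 luminescence.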

The nature of assay [4]: qHTS assay for measurement of the activity of small molecule inhibitors on Zika virus induced Caspase-3 activity in human astrocytoma cells (AID 1224859).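 Also: plate controls were ZIKV-infected untreated cells for no effect and uninfected cells for full effect.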 The essentials: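 Caspase activation in ZIKV-infected SNB-19 cells (2 FFU/cell, 6 h) measured by Caspase-Glo 3/7 luminescence after 30 min RT; compound pre-incubated 1 h; normalised to uninfected and infected controls.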
(In general: Quantitative high-throughput screening tests each substance at several concentrations.)

The nature of assay [5]: qHTS Screen of the MIPE 4.0 Collection Against Ewings Sarcoma (RDES) (AID 1259252). Also: nearly all actives have a fitted effect of over 35% in size. Also: potency is read from the fitted curve at half-maximal effect. The essentials:
(§1)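 Dose series incubated 48 h with cells in RPMI plus 5% FBS, glutamine and penicillin/streptomycin; cell viability then quantified via CellTiter-Glo.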

The nature of assay [6]: qHTS Screen of the MIPE 4.0 Collection Against Ewings Sarcoma (EW8) (AID 1259255). Also: nearly all actives have a fitted effect of over 35% in size. Also: potency is read from the fitted curve at half-maximal effect.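 As to viability: 100% = DMSO-treated cells and 0% = medium-only wells without cells.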 The procedure, abridged: as §1
Assay [7] in a line: qHTS Screen of the MIPE 4.0 Collection Against Ewings Sarcoma (TC32) (AID 1259256). Also: nearly all actives have a fitted effect of over 45% in size. Also: potency is read from the fitted curve at half-maximal effect. The essentials:
as §1

Assay [8] is described as follows: Identifying Small Molecule Inhibitors of Pancreatic Cancer Stem Cells (SN12C, Adherent) (AID 1259358).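 Also: cell survival measured after 48 h of compound exposure.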 Also: potency is read from the fitted curve at half-maximal effect. The essentials:
(§2)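 Endpoint: ATP-based luminescence, 48 h drug exposure. Bortezomib at 9.2 uM final as full-kill control; DMSO vehicle as negative control; activity normalized between vehicle and cell-free wells.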

The nature of assay [9]: Identifying Small Molecule Inhibitors of Pancreatic Cancer Stem Cells (SN12C, Spheroid) (AID 1259360). Also: potency is read from the fitted curve at half-maximal effect.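 As to viability (% of control): 100% = DMSO-treated cells and 0% = wells without cells.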 The settings on record: Potency: SN12C spheroid viability. The procedure, abridged:
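Pre-formed 14-day tumor spheroids or adherent cells dosed and incubated 48 h, 37C, 5% CO2. Viability assessed by CellTiter-Glo.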

Assay [10] is described as follows: Identifying Small Molecule Inhibitors of Pancreatic Cancer Stem Cells (A278, Adherent) (AID 1259361).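 Also: viability read after 48 h compound exposure; nearly all actives have a fitted effect of over 35% in size.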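 As to viability (% of control): 100% = DMSO-treated cells and 0% = cell-free media-only wells.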 The essentials: as §2
Assay [11] can be described thus: Identifying Small Molecule Inhibitors of Pancreatic Cancer Stem Cells (Panc1, Adherent) (AID 1259362).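 Also: compound exposure lasted 48 h before the viability read; plate controls were DMSO-treated cells for no effect and cell-free media wells for full effect.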 To be noted: Potency: viability. The essentials: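 Luminescent ATP readout (CellTiter-Glo) quantifies surviving cells after a 48 h drug incubation. Normalization uses DMSO wells as no inhibition and media-only wells as full inhibition; bortezomib served as positive control.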

The nature of assay [12]: P-glycoprotein substrates identified in KB-3-1 adenocarcinoma cell line, qHTS therapeutic library screen (AID 1346986). Also: nearly all actives have a fitted effect of over 60% in size. The procedure, abridged:
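Compounds were tested in dose-response against KB-3-1 and KB-8-5-11 cells at 37 degree C for 72 h, and viability was measured by luminescence. AC50 values came from curve fitting with class-based activity calls.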

A short description of assay [13]: P-glycoprotein substrates identified in KB-8-5-11 adenocarcinoma cell line, qHTS therapeutic library screen (AID 1346987). Also: nearly all actives have a fitted effect of over 65% in size. The procedure, abridged: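 KB-8-5-11: colchicine-selected sub-line of KB-3-1 over-expressing P-gp; assay medium lacked colchicine. 72 h drug exposure at 37 degree C, CellTiter-Glo.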
Assay [14] in a line: qHTS Screen of the MIPE 4.0 Collection Against Ewings Sarcoma (TC71) (AID 1259253). Also: nearly all actives have a fitted effect of over 40% in size. Also: potency is read from the fitted curve at half-maximal effect. The procedure, abridged:
as §1

A short description of assay [15]: qHTS assay to identify small molecule inhibitors of chordoma cells - UCH-1 (AID 1259355). Also: % is scaled to controls: 0 for no effect and ±100 for the full control effect; nearly all actives have a fitted effect of over 55% in size. The procedure, abridged:
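Cells (800/well) were seeded and left overnight at 37 C, 5% CO2, then treated with drugs at 15 concentrations plus a combination mix of auranofin, camptothecin, doxorubicin, rubitecan and topotecan. Viability after 48hr was read by CellTiter-Glo luminescence.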

A short description of assay [16]: Natriuretic polypeptide receptor (hNpr1) antagonism - Pilot counterscreen GloSensor control cell line (AID 1347045; calls by dose curve; also: % is scaled to controls: 0 for no effect and ±100 for the full control effect). The essentials:
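HEK293 cells carrying the GloSensor cGMP sensor (GIP/pGS-40F) were loaded with 2% GloSensor reagent for 2 h, exposed to compounds for 30 min, and then stimulated with 50 uM sodium nitroprusside for 20 min at room temperature.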
A general note: A counterscreen serves to expose hits that act by an unwanted route or on another target.

Assay [17] in a line: Identifying Small Molecule Inhibitors of Pancreatic Cancer Stem Cells (Panc1, Spheroid) (AID 1259359).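 Also: potency is read from the fitted curve at half-maximal effect; compound exposure lasted 48 h before reading.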 The procedure, abridged: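 After a 4 h attachment period, compounds were pinned into wells and cultures held 48 h under standard incubator conditions. Viability was then measured as CellTiter-Glo luminescence following 10 min at room temperature.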
A short description of assay [18]: qHTS assay to identify small molecule inhibitors of chordoma cells - UCH-2 (AID 1259356). Also: % is scaled to controls: 0 for no effect and ±100 for the full control effect.

As for `NC(=O)c1ccc(-c2nc(-c3ccc4c(c3)OCO4)c(-c3ccccn3)[nH]2)cc1`, the cell viability, % of control (lower = more cytotoxic) in assay [1] was 624%. Further, the viability (% of control) in assay [2] was determined as 113%. In addition, the Potency entry in assay [3], in assay [4], in [5], in [7], in assay [8] and in [9] was “inactive” throughout. Moreover, the Potency entry in assay [11], in assay [12] and in assay [13] was “inactive” in each case. Further, the Potency in assay [6] was 16.6 µM (active). The IC50 (viability decrease) entry in assay [10] is “inactive”.

For the molecule `O=C1CCc2cc(OCCCCc3nnnn3C3CCCCC3)ccc2N1`, the cell viability, % of control (lower = more cytotoxic) in assay [1] stood at 137%. Moreover, in [2], the viability (% of control) is 84.4%. The Potency result in [3], in assay [4], in assay [5], in [14], in assay [6] and in [7] was “inactive” throughout. Also, the Potency entry in assay [15] and in assay [13] was “inactive” in each case. The molecule was called inactive in [16].

On to `NC(=O)c1cnccn1`, for which the cell viability, % of control (lower = more cytotoxic) in [1] was 146%. Moreover, in assay [2], the viability (% of control) was 118%. The Potency result in [3], in assay [4], in assay [5], in assay [6], in assay [7] and in assay [15] was “inactive” in each case. In addition, the Potency result in assay [12] and in assay [13] was “inactive” each time. Moreover, in assay [16], the outcome was inactive.

Regarding `Cc1cnc(NC(=O)C2=C(O)c3ccccc3S(=O)(=O)N2C)s1`, the cell viability, % of control (lower = more cytotoxic) in assay [1] amounted to 60.9%. Besides, the viability (% of control) in assay [2] turned out to be 96.3%. Also, the Potency entry in assay [3], in assay [4], in assay [5], in [14], in [6] and in assay [7] was “inactive” throughout. Moreover, the Potency entry in assay [15] and in assay [13] was “inactive” in each case.

Regarding `Nc1cccc(S(=O)(=O)N2CCCN(S(=O)(=O)c3ccc4c(c3)OCCO4)CC2)c1`, the cell viability, % of control (lower = more cytotoxic) in assay [1] came out at 162%. Besides, the viability (% of control) in assay [2] amounted to 104%. Besides, the Potency result in [3], in [4], in assay [5], in [7], in assay [8] and in assay [9] was “inactive” each time. For the same molecule, the Potency entry in [11] was “inactive”. For the same molecule, the Potency is 16.6 µM (active) in assay [14] and 5.26 µM (active) in assay [17]. Also, the IC50 (viability decrease) result in assay [10] is “inactive”.

In the case of `O=C(Nc1nc2ccccc2n1CCN1CCOCC1)c1cccc([N+](=O)[O-])c1`, the cell viability, % of control (lower = more cytotoxic) in assay [1] was found to be 43.3%. Moreover, the viability (% of control) in assay [2] came out at 4.89%. Moreover, the Potency entry in assay [3], in assay [4], in assay [8], in [12] and in assay [13] was “inactive” in each case. For the same molecule, the results for the Potency in [5], in assay [6] and in assay [7] were 20.9 µM (active), 20.9 µM (active) and 18.7 µM (active), respectively. Besides, the molecule was called inactive in assay [16].

As to `O=c1ncn2nc(Sc3ccc(F)cc3F)ccc2c1-c1c(Cl)cccc1Cl`, the cell viability, % of control (lower = more cytotoxic) in assay [1] came to 98.9%. Besides, the viability (% of control) in assay [2] amounted to 45.3%. For the same molecule, the Potency result in assay [3], in assay [4], in [7], in assay [8] and in assay [13] was “inactive” throughout. For the same molecule, the Potency in [5] was 20.9 µM (active).

As for `O=C1[C@H](Cc2ccc(O)cc2)N2C(=O)CCN(C(=O)NCc3ccccc3)[C@H]2CN1Cc1cccc2ccccc12`, the cell viability, % of control (lower = more cytotoxic) in [1] is 6.07%. In addition, the viability (% of control) in [2] amounted to 31.2%. Moreover, the Potency result in assay [3] and in [4] was “inactive” in each case. Besides, the Potency in [14] was 2.96 µM (active); in assay [6], 2.64 µM (active); in assay [7], 1.87 µM (active); in [8] it was 16.6 µM (active); in assay [9], 20.9 µM (active). In assay [10], the IC50 (viability decrease) was 1.05 µM (active).

On to `CC(C)NCC(O)COc1ccc(COCCOC(C)C)cc1` (stereo not given), for which the cell viability, % of control (lower = more cytotoxic) in assay [1] was 123%. In [2], the viability (% of control) was found to be 113%. For the same molecule, the Potency result in assay [3], in assay [5], in assay [14], in assay [6], in [7] and in assay [15] was “inactive” in each case. Also, in assay [13], the Potency entry was “inactive”. Also, the result in assay [16] was inactive.

For the molecule `Clc1ccc(Nc2nnc(Cc3ccncc3)c3ccccc23)cc1`, the cell viability, % of control (lower = more cytotoxic) in assay [1] turned out to be 117%. Also, the viability (% of control) in assay [2] turned out to be 68.2%. Besides, the Potency result in assay [3], in [15], in assay [8] and in assay [13] was “inactive” in each case. Besides, the Potency in assay [5] was 2.96 µM (active); in assay [14], 20.9 µM (active); in [7], 26.4 µM (active). In [10], the IC50 (viability decrease) entry was “inactive”.

Turning to `O=C(Nc1cccnc1)N1CCC(Cc2cccc(Oc3ccc(C(F)(F)F)cn3)c2)CC1`, in [1], the cell viability, % of control (lower = more cytotoxic) amounted to 147%. For the same molecule, the viability (% of control) in assay [2] turned out to be 52.7%. The Potency entry in [3], in assay [4], in [8] and in assay [9] was “inactive” each time. The Potency in assay [5] is 18.7 µM (active).

Take `O=C(NOC[C@H](O)CO)c1ccc(F)c(F)c1Nc1ccc(I)cc1F`: the cell viability, % of control (lower = more cytotoxic) in assay [1] turned out to be 14.5%. Also, in assay [2], the viability (% of control) was found to be 41.6%. Also, the Potency entry in [3], in assay [4] and in [13] was “inactive” throughout. The Potency in assay [5] was 23.5 µM (active); in [8] it was 9.35 µM (active); in [9], 0.0053 µM (active).

Regarding `CCCC(CCC)C(=O)O`, in [1], the cell viability, % of control (lower = more cytotoxic) stood at 83.8%. Moreover, the viability (% of control) in assay [2] was found to be 100%. Moreover, the Potency result in assay [3], in [5], in assay [6], in assay [7], in assay [15] and in assay [13] was “inactive” each time. Also, the molecule was called inactive in [16].

Consider `OCCC#Cc1nc(-c2ccc(F)cc2)c(-c2ccncc2)n1CCCc1ccccc1`, for which, in assay [1], the cell viability, % of control (lower = more cytotoxic) was found to be 98.7%. For the same molecule, the viability (% of control) in assay [2] is 18.4%. Moreover, the Potency result in assay [3] and in assay [4] was “inactive” in each case. In addition, the Potency in assay [9] was 20.9 µM (active).

With `Cc1ccc(N(CC2=NCCN2)c2cccc(O)c2)cc1`, in [1], the cell viability, % of control (lower = more cytotoxic) turned out to be 80.5%. The viability (% of control) in assay [2] is 22.6%. In addition, the Potency result in assay [3], in assay [5], in [6], in assay [15] and in assay [13] was “inactive” each time. Further, the Potency was 14.8 µM (active) in assay [14] and 16.6 µM (active) in assay [7]. Further, in assay [18], the call was inactive.
